Laboratory results: a collection of fitness landscapes (doi:10.1016/j.celrep.2020.107928)
The full ranking holds about 81,000 sequences; the median of “one-hybrid fitness for binding NBS DNA” is about -0.1, and the highest 2% start at about 0.36. The entries come from a sample that favours the highest values as a whole.

B1: Caulobacter ParB omega fusion; a variant is named by its letters at X, in order, B8GW30 (parent)
chain: MESVVVGEPGMSEGRRGLGRGLSALLGEVDAAPAQAPGEQLGGSREAPIEILQRNPDQPRRTFREEDLEDLSNSIREKGVLQPILVRPSPDTAGEYQIVAGERAWRAAQRAGLKTVPIMVRELDDLAVLEIGIIENVQRADLNVLEEALSYKVLMEKFERTQENIAQTIGKSXSHVANXMRLLXLPDEVQSYLVSGELTAXHARAIAAAADPVALAKQIIEGGLSVRETEALARKAPNLSAGKSKGGRPPRVKDTDTQALESDLSSVLGLDVSIDHRGSTGTLTITYATLEQLDDLCNRLTRGI

Variants of: B1
Test: one-hybrid fitness for binding NBS DNA (the Noc-binding site; scaled: cognate 1, non-cognate 0); higher = stronger binding
Details: with NBS DNA site
How it was run: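 Pre- and post-selection plasmids were Illumina-sequenced, three replicate libraries were pooled, and any variant with under 10 reads was removed. The libraries were Caulobacter ParB with four specificity codons randomised, selected in E. coli USO through a HIS3 reporter whose site is 19 bp from the promoter. Cells grew 48 hours at 37°C on M9 without histidine, with 0.1 mM IPTG and 5 mM 3-AT. Fitness is the log change in variant-to-wild-type read ratio, rescaled against cognate and non-cognate.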

PSTM and IDSK cannot be ordered by “one-hybrid fitness for binding NBS DNA” value: no more than 0.2 for the first, no more than 0.2 for the second.

HNGW and VPAW cannot be ordered by “one-hybrid fitness for binding NBS DNA” value: no more than 0.2 for the first, no more than 0.2 for the second.

YCQT and TPGL cannot be ordered by “one-hybrid fitness for binding NBS DNA” value: no more than 0.2 for the first, no more than 0.2 for the second.

LPPV and HSKL cannot be ordered by “one-hybrid fitness for binding NBS DNA” value: no more than 0.2 for the first, no more than 0.2 for the second.

Compared with IRKS, CRVT is lower in “one-hybrid fitness for binding NBS DNA” value: 0.37 for the first, no more than 0.2 for the second.

IRKD and ICKS cannot be ordered by “one-hybrid fitness for binding NBS DNA” value: no more than 0.2 for the first, no more than 0.2 for the second.

ISKT and IRDT cannot be ordered by “one-hybrid fitness for binding NBS DNA” value: no more than 0.2 for the first, no more than 0.2 for the second.

Going from ISNT to CRKT, the “one-hybrid fitness for binding NBS DNA” value rises from no more than 0.2 to 0.365.

Compared with IRVT, IRNT is higher in “one-hybrid fitness for binding NBS DNA” value: no more than 0.2 for the first, 0.451 for the second.

Compared with CCKT, IRKT is higher in “one-hybrid fitness for binding NBS DNA” value: no more than 0.2 for the first, 0.471 for the second.

NWRM and VPHA cannot be ordered by “one-hybrid fitness for binding NBS DNA” value: no more than 0.2 for the first, no more than 0.2 for the second.

QWQG and FVWR cannot be ordered by “one-hybrid fitness for binding NBS DNA” value: no more than 0.2 for the first, no more than 0.2 for the second.

DGRN and NANS cannot be ordered by “one-hybrid fitness for binding NBS DNA” value: no more than 0.2 for the first, no more than 0.2 for the second.

VHVA and KSLV cannot be ordered by “one-hybrid fitness for binding NBS DNA” value: no more than 0.2 for the first, no more than 0.2 for the second.

First: HSRL
Second: IRNR
The “one-hybrid fitness for binding NBS DNA” value of the first is lower: no more than 0.2 for the first, 0.422 for the second.

Going from IRRT to ICNR, the “one-hybrid fitness for binding NBS DNA” value falls from 0.423 to no more than 0.2.

Going from IRRR to ICRR, the “one-hybrid fitness for binding NBS DNA” value falls from 0.601 to 0.291.

Going from IRYR to IRDR, the “one-hybrid fitness for binding NBS DNA” value falls from 0.226 to no more than 0.2.

Going from ICKR to IRYT, the “one-hybrid fitness for binding NBS DNA” value falls from 0.273 to no more than 0.2.

First: ISKR
Second: ICRT
The “one-hybrid fitness for binding NBS DNA” value of the first is higher: 0.243 for the first, no more than 0.2 for the second.

First: IRKR
Second: HAYM
The “one-hybrid fitness for binding NBS DNA” value of the first is higher: 0.67 for the first, no more than 0.2 for the second.

CMSN and ARHS cannot be ordered by “one-hybrid fitness for binding NBS DNA” value: no more than 0.2 for the first, no more than 0.2 for the second.

TQNT and TSWF cannot be ordered by “one-hybrid fitness for binding NBS DNA” value: no more than 0.2 for the first, no more than 0.2 for the second.

VQPL and RWGG cannot be ordered by “one-hybrid fitness for binding NBS DNA” value: no more than 0.2 for the first, no more than 0.2 for the second.

MFWL and RIRE cannot be ordered by “one-hybrid fitness for binding NBS DNA” value: no more than 0.2 for the first, no more than 0.2 for the second.

TLNG and DAAP cannot be ordered by “one-hybrid fitness for binding NBS DNA” value: no more than 0.2 for the first, no more than 0.2 for the second.

GRNT and VFAC cannot be ordered by “one-hybrid fitness for binding NBS DNA” value: no more than 0.2 for the first, no more than 0.2 for the second.

First: QMRA
Second: QCRA
The “one-hybrid fitness for binding NBS DNA” value of the first is lower: 0.569 for the first, 0.658 for the second.

Going from QADA to QHRA, the “one-hybrid fitness for binding NBS DNA” value rises from no more than 0.2 to 0.533.

Going from QARA to QHDA, the “one-hybrid fitness for binding NBS DNA” value falls from 0.519 to no more than 0.2.

First: QMDA
Second: QMYA
The “one-hybrid fitness for binding NBS DNA” value of the first is lower: no more than 0.2 for the first, 0.267 for the second.

Compared with QAYA, QHYA is higher in “one-hybrid fitness for binding NBS DNA” value: 0.249 for the first, 0.291 for the second.

Compared with QPRA, QCYA is higher in “one-hybrid fitness for binding NBS DNA” value: no more than 0.2 for the first, 0.328 for the second.

QTEQ and PTMF cannot be ordered by “one-hybrid fitness for binding NBS DNA” value: no more than 0.2 for the first, no more than 0.2 for the second.

HNHR and PCGG cannot be ordered by “one-hybrid fitness for binding NBS DNA” value: no more than 0.2 for the first, no more than 0.2 for the second.

TWLL and LKVE cannot be ordered by “one-hybrid fitness for binding NBS DNA” value: no more than 0.2 for the first, no more than 0.2 for the second.

PCRQ and SSRV cannot be ordered by “one-hybrid fitness for binding NBS DNA” value: no more than 0.2 for the first, no more than 0.2 for the second.

Compared with HLTD, QIRA is higher in “one-hybrid fitness for binding NBS DNA” value: no more than 0.2 for the first, 0.386 for the second.

Compared with QSRA, QKYA is lower in “one-hybrid fitness for binding NBS DNA” value: 0.516 for the first, 0.249 for the second.

QIAA and QSDA cannot be ordered by “one-hybrid fitness for binding NBS DNA” value: no more than 0.2 for the first, no more than 0.2 for the second.

First: QKFA
Second: QKRA
The “one-hybrid fitness for binding NBS DNA” value of the first is lower: no more than 0.2 for the first, 0.539 for the second.

First: QIYA
Second: QLRA
The “one-hybrid fitness for binding NBS DNA” value of the first is lower: no more than 0.2 for the first, 0.479 for the second.

Going from QLYA to QSYA, the “one-hybrid fitness for binding NBS DNA” value rises from no more than 0.2 to 0.208.

QLDA and MCAS cannot be ordered by “one-hybrid fitness for binding NBS DNA” value: no more than 0.2 for the first, no more than 0.2 for the second.

PTRY and CVKD cannot be ordered by “one-hybrid fitness for binding NBS DNA” value: no more than 0.2 for the first, no more than 0.2 for the second.

PVDC and YENN cannot be ordered by “one-hybrid fitness for binding NBS DNA” value: no more than 0.2 for the first, no more than 0.2 for the second.

Compared with QHSL, RRVM is higher in “one-hybrid fitness for binding NBS DNA” value: no more than 0.2 for the first, 0.206 for the second.

Compared with RRKM, RRYM is lower in “one-hybrid fitness for binding NBS DNA” value: 0.647 for the first, 0.296 for the second.

First: RRRG
Second: RRYG
The “one-hybrid fitness for binding NBS DNA” value of the first is higher: 0.497 for the first, 0.331 for the second.

First: RCKM
Second: RRVD
The “one-hybrid fitness for binding NBS DNA” value of the first is higher: 0.238 for the first, no more than 0.2 for the second.

Compared with RRVS, RCVS is lower in “one-hybrid fitness for binding NBS DNA” value: 0.605 for the first, 0.335 for the second.

Going from RCRM to RRDG, the “one-hybrid fitness for binding NBS DNA” value falls from 0.231 to no more than 0.2.

First: RRRM
Second: HRIT
The “one-hybrid fitness for binding NBS DNA” value of the first is higher: 0.651 for the first, no more than 0.2 for the second.

SNQT and TVTC cannot be ordered by “one-hybrid fitness for binding NBS DNA” value: no more than 0.2 for the first, no more than 0.2 for the second.

GVCG and MMPN cannot be ordered by “one-hybrid fitness for binding NBS DNA” value: no more than 0.2 for the first, no more than 0.2 for the second.

MEVE and LLMQ cannot be ordered by “one-hybrid fitness for binding NBS DNA” value: no more than 0.2 for the first, no more than 0.2 for the second.

Compared with CKKG, RRKD is higher in “one-hybrid fitness for binding NBS DNA” value: no more than 0.2 for the first, 0.226 for the second.

Compared with RRRF, RRDF is lower in “one-hybrid fitness for binding NBS DNA” value: 0.442 for the first, no more than 0.2 for the second.

Compared with RRKE, RRYP is lower in “one-hybrid fitness for binding NBS DNA” value: 0.214 for the first, no more than 0.2 for the second.

Compared with RRKS, RRVP is lower in “one-hybrid fitness for binding NBS DNA” value: 0.68 for the first, no more than 0.2 for the second.

First: RRVN
Second: RRKP
The “one-hybrid fitness for binding NBS DNA” value of the first is lower: 0.238 for the first, 0.379 for the second.

Going from RCKN to RRYF, the “one-hybrid fitness for binding NBS DNA” value falls from 0.27 to no more than 0.2.

First: RRKN
Second: TKMW
The “one-hybrid fitness for binding NBS DNA” value of the first is higher: 0.646 for the first, no more than 0.2 for the second.

MWVR and CLAT cannot be ordered by “one-hybrid fitness for binding NBS DNA” value: no more than 0.2 for the first, no more than 0.2 for the second.

TSDV and AMPA cannot be ordered by “one-hybrid fitness for binding NBS DNA” value: no more than 0.2 for the first, no more than 0.2 for the second.

PHPV and QICI cannot be ordered by “one-hybrid fitness for binding NBS DNA” value: no more than 0.2 for the first, no more than 0.2 for the second.

IYNQ and TYVC cannot be ordered by “one-hybrid fitness for binding NBS DNA” value: no more than 0.2 for the first, no more than 0.2 for the second.

YDYM and LLAR cannot be ordered by “one-hybrid fitness for binding NBS DNA” value: no more than 0.2 for the first, no more than 0.2 for the second.

First: RRVK
Second: RRKF
The “one-hybrid fitness for binding NBS DNA” value of the first is lower: no more than 0.2 for the first, 0.484 for the second.

First: RCKK
Second: RRVH
The “one-hybrid fitness for binding NBS DNA” value of the first is lower: 0.248 for the first, 0.321 for the second.

Compared with RRVY, RCKF is lower in “one-hybrid fitness for binding NBS DNA” value: 0.301 for the first, no more than 0.2 for the second.

Going from RRKK to RRVF, the “one-hybrid fitness for binding NBS DNA” value falls from 0.438 to no more than 0.2.

Going from RRKH to RSKY, the “one-hybrid fitness for binding NBS DNA” value falls from 0.798 to 0.29.

Compared with RRKL, RRKY is higher in “one-hybrid fitness for binding NBS DNA” value: 0.259 for the first, 0.79 for the second.

SCIR and RESS cannot be ordered by “one-hybrid fitness for binding NBS DNA” value: no more than 0.2 for the first, no more than 0.2 for the second.

WPIG and WPLC cannot be ordered by “one-hybrid fitness for binding NBS DNA” value: no more than 0.2 for the first, no more than 0.2 for the second.

For PERM, the “one-hybrid fitness for binding NBS DNA” value was no more than 0.2.
